For eight molecules, Potency results are on record in PubChem BioAssay (Tox21).

Values joined by “and” are separate entries in the source; they are usually repeats but may differ in a detail not shown here. Identical values can stand only once. Results filed as inconclusive are left out. Some compounds were tested as several samples or in several runs, with calls that do not always agree. Active and inactive are the calls of the source. Unless noted, calls come from the whole dose curve.

Assay [1] in a line: Nuclear factor erythroid 2-related factor 2/antioxidant responsive element (Nrf2/ARE) small molecule agonists: qHTS cell viability counter screen in human keratinocytes (AID 1919968; active = well fitted curve in the direction sought with a large enough effect in the repeat runs; an effect the other way counts as inactive or inconclusive; note: nearly all actives have a fitted effect of over 55% in size). An outline of the steps: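 Cells of the KeratinoSens line were plated at 1,500 per well and left for 5 h before compound transfer from DMSO stocks. After a 23 h incubation (37 C, 5% CO2), CellTiter-Fluor was added. Signal was taken as fluorescence intensity 1 h later.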

Assay [2] is described as follows: Nuclear factor erythroid 2-related factor 2/antioxidant responsive element (Nrf2/ARE) small molecule agonists: luciferase reporter gene qHTS assay in human keratinocytes (AID 1919969). Note: nearly all actives have a fitted effect of over 35% in size. Note: potency is the fitted concentration of half-maximal effect.
The target in assay [3] is Gonadotropin-releasing hormone receptor (Homo sapiens) (UniProt P30968). Briefly: Human gonadotropin-releasing hormone receptor (GnRHR) small molecule agonists, calcium flux assay in GnRHR-HEK293 cells (AID 1920063). Note: nearly all actives have a fitted effect of over 35% in size. An outline of the steps: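 Compounds dissolved in DMSO are pin-transferred onto dye-loaded GnRHR-HEK293 cells, which were seeded 18 h before at 37 C/5% CO2. Calcium signal is read as fluorescence intensity at 1 s intervals for 3 min.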

Assay [4] concerns the target KiSS-1 receptor (Homo sapiens) (UniProt Q969F8). The experiment in a line: Human kisspeptin (KISS1R) small molecule agonists, calcium flux assay in KISS1R-HEK293 cells (AID 1920064; active = well fitted curve in the direction sought with a large enough effect in the repeat runs; an effect the other way counts as inactive or inconclusive). An outline of the steps: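 Cell line: HEK293, stable human KISS1R. Dye loading 1 h at 37 C after 18 h culture. Read: kinetic fluorescence, 480/540 nm, 3 min at 1 s intervals.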
Assay [5] can be described thus: G protein-coupled receptor (GPCR) small molecule agonists, calcium flux assay: HEK293 wild type cell line counter screen (AID 1920065). An outline of the steps: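 Tox21 10K compounds, 15 concentrations each in triplicate, pin-transferred in DMSO onto dye-loaded cells; kinetic read at 480/540 nm for 3 min, 1 s intervals.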
Assay [6] is described as follows: p53 small molecule agonists, cell-based qHTS assay with human liver microsomes (AID 1963577). An outline of the steps: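 p53RE-bla reporter cells were pre-incubated 5 h at 37 C, then treated with compounds plus human liver microsomes (0.5 mg/mL final) and NADPH (0.5 mg/mL final) for 16 h at 37 C. Beta-lactamase activity was read by LiveBLAzer fluorescence after 2 h at room temperature.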

A short description of assay [7]: p53 small molecule agonists, cell-based qHTS assay with rat liver microsomes (AID 1963578). The procedure, abridged: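 p53RE-bla cells were exposed to compounds together with rat liver microsomes (0.5 mg/mL final) and NADPH (0.5 mg/mL final) for 16 h at 37 C, then read by LiveBLAzer beta-lactamase fluorescence after 2 h at room temperature.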
The nature of assay [8]: p53 small molecule agonists, cell-based qHTS assay with human liver microsomes: qHTS cell viability counter screen (AID 1963579). Note: nearly all actives have a fitted effect of over 45% in size. An outline of the steps: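 p53RE-bla cells (4,000/well) were pre-incubated 5 h at 37 C, then given compounds in DMSO plus human liver microsomes (0.5 mg/mL final) and NADPH (0.5 mg/mL final) for 16 h at 37 C. Viability was read by CellTiter-Glo luminescence.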

Assay [9] is described as follows: p53 small molecule agonists, cell-based qHTS assay: qHTS cell viability counter screen (AID 1963581). Note: nearly all actives have a fitted effect of over 45% in size. The procedure, abridged: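 ATP content measured by luminescence in HCT-116 p53RE-bla cells treated 16 h at 37 C, same wells as the reporter screen.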
Assay [10] in a line: p53 small molecule agonists, cell-based qHTS assay (AID 1963582; active = well fitted activation curve with a large enough effect in the signal ratio in the repeat runs, not every such curve was filed as active; the % refers to the signal ratio). The procedure, abridged:
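16 h compound exposure (37 C) of p53 response element–bla cells, preceded by 5 h recovery at 37 C/5% CO2; read-out via LiveBLAzer B/G FRET substrate, 2 h RT, fluorescence intensity.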

The target in assay [11] is 5-hydroxytryptamine receptor 2A (Homo sapiens) (UniProt P28223). Briefly: 5-hydroxytryptamine receptor 2A (HTR2A) small molecule antagonists, cell-based qHTS assay (AID 1963586). Note: nearly all actives have a fitted effect of over 45% in size. The procedure, abridged: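 CHO cells stably expressing human HTR2A were plated for 18 h at 37 C, then loaded with calcium dye for 1 h. Compounds were preincubated 5 min at room temperature before DOI (4 nM solution) was added. Kinetic fluorescence was read for 3 min.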

Assay [12] has the same target. Briefly: 5-hydroxytryptamine receptor 2A (HTR2A) small molecule agonists, cell-based qHTS assay (AID 1963587). Note: nearly all actives have a fitted effect of over 30% in size. An outline of the steps:
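CHO cells stably expressing human HTR2A, plated 18 h, loaded with calcium dye 1 h at 37 C. Agonist mode: compounds added and intracellular calcium fluorescence recorded kinetically for 2 min at 1 sec intervals.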

The target in assay [13] is Muscarinic acetylcholine receptor M1 (Homo sapiens) (UniProt P11229). Briefly: Cholinergic receptor muscarinic 1 (CHRM1) small molecule antagonists, cell-based qHTS assay (AID 1963588). Note: nearly all actives have a fitted effect of over 40% in size. An outline of the steps:
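Compounds were tested at 15 concentrations in three independent runs. Dye-loaded CHRM1-CHO cells were exposed 5 min at room temperature before stimulation by acetylcholine added at 50nM. Intracellular calcium was read kinetically on FDSS for 3 min.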

The target is the same in assay [14]. The experiment in a line: Cholinergic receptor muscarinic 1 (CHRM1) small molecule agonists, cell-based qHTS assay (AID 1963589). Note: nearly all actives have a fitted effect of over 35% in size. An outline of the steps:
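Homogeneous fluorescence calcium flux, agonist mode. Human M1-expressing CHO cells; compound dosed at 15 concentrations, three independent runs; signal sampled every 1 sec.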

The nature of assay [15]: cAMP Responsive Elements (CRE) small molecule agonists, cell-based qHTS assay (AID 1963590). An outline of the steps: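 HEK 293T cells stably bearing CRE-bla were plated at 2,000 cells per well and rested 18 h. Compounds, positive controls or DMSO were added for 3 h at 37 C. LiveBLAzer B/G substrate was then loaded for 2 h at room temperature.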
Assay [16] is described as follows: cAMP Responsive Elements (CRE) small molecule antagonists, cell-based qHTS assay (AID 1963591; active = well fitted inhibition curve with a large enough effect in the signal ratio in the repeat runs, not every such curve was filed as active; the % refers to the signal ratio). The procedure, abridged:
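First, CRE-bla HEK293T cells settled 18 h at 37 C. Next, compound and 0.25 uM final NKH477 were applied for 3 h. Last, LiveBLAzer B/G substrate was loaded for 2 h at room temperature.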

The target of assay [17] is D(2) dopamine receptor (Homo sapiens) (UniProt P14416). The experiment in a line: Dopamine D2 receptor (DRD2) small molecule agonists, cell-based qHTS assay (AID 1963594). Note: nearly all actives have a fitted effect of over 35% in size. An outline of the steps:
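HEK293 cells stably expressing human DRD2, pre-treated with PDE inhibitor Ro20-1724 (0.1 mM final) and compound 10 min at room temperature, then stimulated with NKH477 (200nM […]) for 30 min. cAMP read by HTRF (665/620 nm).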

The target is the same in assay [18]. The experiment in a line: Dopamine D2 receptor (DRD2) small molecule antagonists, cell-based qHTS assay (AID 1963595; active = well fitted inhibition curve with a large enough effect in the signal ratio in the repeat runs, with a control signal flat; the % refers to the signal ratio; note: potency is the fitted concentration of half-maximal effect). An outline of the steps: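 HEK293 cells stably expressing DRD2, preincubated with 0.1 mM Ro20-1724 and compounds 10 min, were stimulated with 200 nM NKH477 plus 12 nM quinpirole for 30 min at room temperature; cAMP measured by HTRF (665/620 nm).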

Assay [19] can be described thus: p53 small molecule agonists, cell-based qHTS assay with rat liver microsomes: qHTS cell viability counter screen (AID 1963580). Note: nearly all actives have a fitted effect of over 45% in size. An outline of the steps:
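After the beta-lactamase ratio was read, CellTiter-Glo was added to the same wells and luminescence measured at 30 min; cells had been treated 16 h at 37 C with compounds, rat liver microsomes and NADPH (0.5 mg/mL final each).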

For assay [20], the target named is Beta-2 adrenergic receptor (Homo sapiens) (UniProt P07550). Briefly: Adrenergic beta2 receptor (ADRB2) small molecule antagonists, cell-based qHTS assay (AID 1963592). Note: series mostly up to about 92 µM; nearly all actives have a fitted effect of over 50% in size. The procedure, abridged: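 Assay format: CHO-ADRB2 cells, 18-20hr seeding at 37C/5% CO2, then compound plus 1nM isoproterenol agonist mix for 0.5hr RT. Homogeneous time-resolved fluorescence cAMP detection after 1hr, expressed as 665/615 nm ratio.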
Beta-2 adrenergic receptor (Homo sapiens), sequence (P07550 whole entry, looked up): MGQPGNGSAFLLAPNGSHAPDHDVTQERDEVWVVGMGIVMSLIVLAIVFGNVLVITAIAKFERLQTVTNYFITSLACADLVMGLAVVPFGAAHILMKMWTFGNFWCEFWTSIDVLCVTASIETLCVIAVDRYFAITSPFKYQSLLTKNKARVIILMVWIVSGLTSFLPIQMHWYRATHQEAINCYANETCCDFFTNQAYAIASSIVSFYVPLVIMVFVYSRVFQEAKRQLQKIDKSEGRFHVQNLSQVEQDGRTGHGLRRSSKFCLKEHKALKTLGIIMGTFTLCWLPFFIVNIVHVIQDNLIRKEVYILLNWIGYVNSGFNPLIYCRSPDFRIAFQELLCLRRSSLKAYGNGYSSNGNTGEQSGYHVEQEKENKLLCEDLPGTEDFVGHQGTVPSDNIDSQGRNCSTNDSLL

Gonadotropin-releasing hormone receptor (Homo sapiens), sequence (P30968 whole entry, looked up): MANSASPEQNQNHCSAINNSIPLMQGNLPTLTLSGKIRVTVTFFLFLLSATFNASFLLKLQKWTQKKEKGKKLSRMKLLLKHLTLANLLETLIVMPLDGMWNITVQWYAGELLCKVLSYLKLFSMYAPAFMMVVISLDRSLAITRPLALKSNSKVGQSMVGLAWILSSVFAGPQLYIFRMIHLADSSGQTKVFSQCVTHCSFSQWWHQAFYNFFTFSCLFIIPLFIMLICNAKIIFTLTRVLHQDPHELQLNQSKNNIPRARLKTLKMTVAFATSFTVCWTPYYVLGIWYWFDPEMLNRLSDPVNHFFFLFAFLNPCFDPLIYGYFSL
Muscarinic acetylcholine receptor M1 (Homo sapiens), sequence (P11229 whole entry, looked up): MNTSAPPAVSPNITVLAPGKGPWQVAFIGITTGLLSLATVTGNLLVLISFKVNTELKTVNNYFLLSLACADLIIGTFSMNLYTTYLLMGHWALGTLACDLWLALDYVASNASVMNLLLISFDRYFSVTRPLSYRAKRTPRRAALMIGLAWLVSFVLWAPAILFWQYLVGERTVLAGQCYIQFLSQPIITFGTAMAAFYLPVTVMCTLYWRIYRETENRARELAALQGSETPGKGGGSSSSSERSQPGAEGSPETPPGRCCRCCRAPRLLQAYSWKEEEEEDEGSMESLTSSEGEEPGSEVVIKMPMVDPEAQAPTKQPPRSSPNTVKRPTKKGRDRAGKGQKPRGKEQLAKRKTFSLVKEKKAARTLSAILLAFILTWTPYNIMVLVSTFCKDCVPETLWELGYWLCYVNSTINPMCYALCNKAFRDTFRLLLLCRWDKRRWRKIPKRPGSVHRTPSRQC
KiSS-1 receptor (Homo sapiens), sequence (Q969F8 whole entry, looked up): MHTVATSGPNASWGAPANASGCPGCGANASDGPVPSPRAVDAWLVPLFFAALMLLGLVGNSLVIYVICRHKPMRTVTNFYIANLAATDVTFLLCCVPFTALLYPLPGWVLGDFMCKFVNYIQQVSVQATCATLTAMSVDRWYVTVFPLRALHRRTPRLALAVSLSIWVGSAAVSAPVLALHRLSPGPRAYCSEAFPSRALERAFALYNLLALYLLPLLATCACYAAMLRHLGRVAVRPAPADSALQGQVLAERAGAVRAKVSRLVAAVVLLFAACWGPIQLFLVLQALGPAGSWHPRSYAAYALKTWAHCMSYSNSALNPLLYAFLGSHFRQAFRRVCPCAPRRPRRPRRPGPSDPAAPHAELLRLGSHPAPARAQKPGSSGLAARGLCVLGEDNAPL
D(2) dopamine receptor (Homo sapiens), sequence (P14416 whole entry, looked up): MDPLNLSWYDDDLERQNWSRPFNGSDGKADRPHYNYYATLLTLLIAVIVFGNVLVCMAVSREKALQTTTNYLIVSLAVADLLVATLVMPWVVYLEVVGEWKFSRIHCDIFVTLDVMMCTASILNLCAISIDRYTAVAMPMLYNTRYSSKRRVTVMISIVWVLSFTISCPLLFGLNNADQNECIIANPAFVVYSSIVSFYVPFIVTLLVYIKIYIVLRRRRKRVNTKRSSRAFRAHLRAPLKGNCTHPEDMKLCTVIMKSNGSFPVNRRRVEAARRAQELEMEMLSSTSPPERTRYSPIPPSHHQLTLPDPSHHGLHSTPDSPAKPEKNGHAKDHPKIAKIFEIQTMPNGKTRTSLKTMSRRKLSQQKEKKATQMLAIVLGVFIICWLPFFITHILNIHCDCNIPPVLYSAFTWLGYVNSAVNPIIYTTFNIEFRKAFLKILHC
5-hydroxytryptamine receptor 2A (Homo sapiens), sequence (P28223 whole entry, looked up): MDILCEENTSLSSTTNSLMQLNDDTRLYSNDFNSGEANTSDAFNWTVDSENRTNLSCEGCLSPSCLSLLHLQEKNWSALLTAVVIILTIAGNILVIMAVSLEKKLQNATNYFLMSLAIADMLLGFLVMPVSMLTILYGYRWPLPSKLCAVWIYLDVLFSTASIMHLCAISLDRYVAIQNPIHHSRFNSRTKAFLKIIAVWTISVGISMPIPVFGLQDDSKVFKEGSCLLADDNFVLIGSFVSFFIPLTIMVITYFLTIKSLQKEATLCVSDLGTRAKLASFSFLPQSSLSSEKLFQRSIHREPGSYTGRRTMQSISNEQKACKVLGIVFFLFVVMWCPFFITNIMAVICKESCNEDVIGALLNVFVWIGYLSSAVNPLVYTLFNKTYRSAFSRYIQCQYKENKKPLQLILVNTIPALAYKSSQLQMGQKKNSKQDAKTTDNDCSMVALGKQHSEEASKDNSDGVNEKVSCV

Turning to `CCC(=O)/C=C/C1C(C)=CCCC1(C)C` (centres undefined), the Potency result in assay [1], in [2], in assay [3], in [4], in assay [5] and in assay [6] was “inactive” each time. Moreover, the Potency result in assay [7], in assay [8], in assay [9], in assay [10], in [11] and in assay [12] was “inactive” in each case. Further, the Potency result in [13], in assay [14], in assay [15], in assay [16], in [17] and in [18] was “inactive” throughout.

Turning to `NS(=O)(=O)c1cc2c(cc1Cl)NC=NS2(=O)=O`, the Potency entry in [1], in assay [2], in assay [3], in assay [4], in assay [5] and in [6] was “inactive” in each case. The Potency result in assay [7], in assay [8], in [19], in assay [10], in [11] and in assay [12] was “inactive” throughout. For the same molecule, the Potency entry in [13], in assay [15], in [20], in assay [17] and in assay [18] was “inactive” each time.

As to `O=CCCCC=O`, the Potency entry in assay [1], in assay [3], in assay [4], in assay [5], in assay [6] and in [7] was “inactive” throughout. Besides, the Potency result in [8], in assay [9], in assay [10], in assay [11], in [12] and in [13] was “inactive” each time. Further, the Potency entry in assay [14], in assay [15], in [16], in assay [20], in assay [17] and in assay [18] was “inactive” throughout. Moreover, the Potency in assay [2] was 52.5 µM (active) and inactive.

`CCc1cccc2c3c([nH]c12)C(CC)(CC(=O)O)OCC3` (centres undefined): the Potency entry in [1], in assay [2], in assay [3], in assay [4], in [5] and in assay [6] was “inactive” throughout. In addition, the Potency entry in [7], in [8], in assay [9], in [10], in assay [15] and in [16] was “inactive” in each case. The Potency result in [20] and in assay [17] was “inactive” throughout. For the same molecule, in [18], the Potency result is “inactive and 23.7 µM (active)”.

Turning to `CCN(CC)CCOC(=O)c1ccc(N)cc1`, the Potency entry in [1], in assay [2], in assay [3], in assay [4], in [5] and in assay [6] was “inactive” each time. The Potency entry in assay [7], in assay [8], in assay [9], in assay [10], in assay [15] and in [16] was “inactive” throughout. The Potency result in [20], in assay [17] and in assay [18] was “inactive” throughout.

Consider `COC(C)COC(C)COC(C)CO` (centres undefined), for which the Potency entry in assay [1], in assay [2], in [3], in assay [4], in assay [5] and in assay [6] was “inactive” in each case. Besides, the Potency entry in [7], in assay [8], in assay [9], in assay [10], in assay [11] and in assay [12] was “inactive” throughout. In addition, the Potency entry in assay [13], in assay [14], in assay [15], in assay [16], in [17] and in [18] was “inactive” throughout.

As to `CC(=O)O[C@]1(C(C)=O)CC[C@H]2[C@@H]3C[C@H](C)C4=CC(=O)CC[C@]4(C)[C@H]3CC[C@@]21C`, the Potency result in assay [1], in assay [2], in assay [3], in [4], in assay [5] and in assay [6] was “inactive” each time. The Potency result in [7], in assay [8], in [19], in assay [10], in assay [20] and in assay [17] was “inactive” each time. In addition, the Potency result in [18] is “inactive”.

In the case of `O=C(O)c1ccc(S(=O)(=O)N(Cl)Cl)cc1`, the Potency entry in [1], in [2], in assay [3], in assay [4], in assay [5] and in assay [6] was “inactive” throughout. The Potency entry in [7], in assay [8], in assay [9], in [10], in assay [11] and in assay [12] was “inactive” in each case. The Potency entry in assay [13], in assay [14], in assay [15], in assay [16], in assay [20] and in [17] was “inactive” each time. The Potency entry in [18] is “inactive”.
